Consider 89 compounds from PubChem BioAssay AID2732 (Emory University Molecular Libraries Screening Center, 2010).

Each structure is given as a SMILES string. Values joined by “and” are separate entries in the source; they are usually repeats but may differ in a detail not shown here. Equal entries are not always repeated. Hit rate of the full screen: of about 220,000 compounds, about 8,200 (3.7%) were called active.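 The calls were made as follows: active = compounds that reduced the stress-induced luciferase reporter signal by more than about 70% of percent inhibition (limit read from the data); inactive = the rest.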 Many of the other results were omitted from the sample, so actives are more common in it than they were. Some compounds were tested as several samples or in several runs, with calls that do not always agree.

The test is described as follows: blockers of ER-stress CHOP reporter expression – cell-based, unfolded protein response, luciferase reporter, primary screen (AID 2732).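 Also: 0% = tunicamycin plus vehicle and 100% = wells without tunicamycin.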 Particulars: CHO-K1 CHOP-promoter luciferase, tunicamycin-induced, 15-18 h; at 10 µM; stronger effect = higher value. Background: A reporter such as luciferase makes a cellular process visible.
In general, inhibition refers to the drop in the measured response relative to a control, in per cent. Turning to `Cc1onc(-c2c(Cl)cccc2Cl)c1C(=O)NNC(=O)c1c(-c2c(Cl)cccc2Cl)noc1C`, the inhibition is -2.75% (inactive).

With `Oc1c(Br)cc(/C=N/NC(=S)NCC2CCCO2)cc1Br` (centres undefined), the inhibition was 22.4% (inactive).

For the compound `Cc1nc(SCC(=O)Nc2cc(C)on2)c2c(C)c(C)sc2n1`, the inhibition was 69.6% (inactive).

`Cc1ccc(O)c(CNc2nc3ccccc3n2C)c1`: the inhibition was 11.9% (inactive).

As for `Cc1nc(Cl)c2oc3ccccc3c2n1`, the inhibition is -37.5% (inactive).

In the case of `CCCC(=O)Nc1ccc2c(c1)nc(CCNC(=O)c1ccco1)n2C`, the inhibition is -14.7% (inactive).

Take `CC(C)C(c1nnnn1CCc1ccccc1)N1CCN(C(=O)c2ccco2)CC1` (centres undefined): the inhibition was -7.76% (inactive).

Take `Cc1cccc(OCCCC(=O)Nc2ccc(S(=O)(=O)N3CCCC3)cc2)c1`: the inhibition was 89% (active).

Consider `CCCCN1CCNC1=S`, for which the inhibition was 11% (inactive).

For `CCCOc1ccccc1C1CC(=O)Nc2cc3c(cc21)OCO3` (centres undefined), the inhibition was 85.8% (active).

Take `CCCCOc1ccc(CON(C(C)=O)C(C)=O)cc1Cl`: the inhibition was 10.1% (inactive).

Turning to `Cc1nc2sc(C(=O)c3ccccc3)c(N)c2c2c1CCCC2`, the inhibition is 0.62% (inactive).

`COc1ccc(N=Nc2ccc(O)c(P(=O)(c3ccccc3)c3ccccc3)c2)cc1`: the inhibition was 2.83% (inactive).

With `Cc1c(C#N)c(NC(=O)c2ccccc2)n(Cc2ccccc2)c1C`, the inhibition was -4.55% (inactive).

On to `Cc1[nH]n(C)c(=O)c1C(=O)c1c(-c2c(Cl)cccc2Cl)noc1C`, for which the inhibition was -56.3% (inactive).

With `N#CC(C(=O)c1ccc(S(=O)(=O)N2CCCCCC2)cc1)c1nc2ccccc2[nH]1` (centres undefined), the inhibition was 101% (active).

As to `COc1ccc(C(=O)C2CCCN(C(=O)c3cnsn3)C2)c(C)c1` (centres undefined), the inhibition was 1.06% (inactive).

For `COc1ccc(C(=O)CN2C(=O)NC(C)(c3ccc(C)cc3)C2=O)cc1OC` (centres undefined), the inhibition was 15.7% (inactive).

On to `O=C(CSCC(=O)Nc1cccc([N+](=O)[O-])c1)Nc1ccccc1`, for which the inhibition is -4.34% (inactive).

In the case of `CCOC(=O)/C(C#N)=C/c1ccc(OCC(=O)Nc2ccccc2)c(OC)c1`, the inhibition is 77.3% (active).

As for `C=C(C)COc1ccc(-c2n[nH]c(C)c2-c2ccccc2)c(O)c1`, the inhibition was 112% (active).

For `Cn1nccc1CNC(=O)c1ccnn1C`, the inhibition is -26% (inactive).

On to `O=C(CCl)N(Cc1cccc([N+](=O)[O-])c1)c1cccc(Cl)c1`, for which the inhibition was 105% (active).

On to `COc1ccc(CCNCC(O)Cn2ccc3ccccc32)cc1OC` (centres undefined), for which the inhibition is 7.33% (inactive).

With `CCCOc1ccc(C(=O)NCCc2ccccc2)cc1`, the inhibition is 21.8% (inactive).

Take `CCOC(=O)c1nnn(-c2nonc2OC)c1-c1ccccc1`: the inhibition was 24.9% (inactive).

For the compound `O=C(Nc1nc2ccc([N+](=O)[O-])cc2s1)c1ccc(S(=O)(=O)N2CCCc3ccccc32)cc1`, the inhibition is 80.6% (active).

Turning to `COC(=O)/C=C\C(=O)Nc1cccc([N+](=O)[O-])c1`, the inhibition is 107% (active).

`CCOC(=O)Cn1c(N)c(C(=O)OC)sc1=S`: the inhibition was 25.2% (inactive).

Take `Cc1cc(=O)[nH]c(S)c1C#N`: the inhibition was 2.71% (inactive).

For the compound `COc1ccc(C(=O)N/N=C(\C)CC(=O)Nc2ccc(Cl)cn2)cc1`, the inhibition was 4.2% (inactive).

In the case of `Cc1ccc(C(=O)N2CCN(C3CCCCC3)CC2)s1`, the inhibition was 12.7% (inactive).

In the case of `CC(C)Cn1c(N)c(C(=O)NCc2cccs2)c2nc3ccccc3nc21`, the inhibition is 89% (active).

As to `Cc1cccc(OCCC(=O)Nc2cc(S(=O)(=O)N3CCCCC3)ccc2N2CCOCC2)c1`, the inhibition is 40.4% (inactive).

With `O=C(Nc1ccc(S(=O)(=O)Nc2nccs2)cc1)c1cc(-c2ccncc2)nc2ccccc12`, the inhibition is 7.48% (inactive).

Turning to `O=C(c1ccc(=O)oc1)N1CCC(C(O)(c2ccccc2)c2ccccc2)CC1`, the inhibition was 18.9% (inactive).

As to `CC(=O)N/C(=C\c1ccc(F)cc1)C(=O)NC(Cc1ccccc1)C(=O)O` (centres undefined), the inhibition is 2.9% (inactive).

In the case of `O=C(CNCCC1=CCCCC1)Nc1ccccc1N1CCCCCC1`, the inhibition is 72.9% (active).

As to `Cc1nnsc1C(=O)NCc1c(F)cccc1Cl`, the inhibition is 15.1% (inactive).

For the compound `Cc1ccc(-n2c(SCC(=O)Nc3ccc4c(c3)OCO4)nnc2-c2ccccn2)cc1`, the inhibition is 23% (inactive).

With `CC(C)c1ccc2c(c1)c(SC(C)(C)C)c(CC(C)(C)C(=O)O)n2Cc1ccc(Cl)cc1`, the inhibition is -15.8% (inactive) and 96.6% (active).

Take `O=C(NC1C2CC3CC(C2)CC1C3)c1ccc(N2CCNCC2)c([N+](=O)[O-])c1` (centres undefined): the inhibition was -22.1% (inactive).

Regarding `CC1Cc2ccccc2N1S(=O)(=O)c1ccc(Cl)nc1` (centres undefined), the inhibition was 9.84% (inactive).

`COc1ccc(NC(=O)/C(C#N)=C\c2cc(OC)c(OCc3ccc(C(=O)O)cc3)cc2Br)cc1`: the inhibition was 103% (active).

As for `COC(=O)c1sccc1NC(=O)CC1C(=O)NCCN1C(=O)Nc1ccc(F)cc1F` (centres undefined), the inhibition was 12.3% (inactive).

Consider `COc1cc(/C=N/O)cc(Br)c1OCc1cccc(Cl)c1`, for which the inhibition was 108% (active).

For the compound `CC(C)Cc1nc(N2CCOCC2)c(C#N)c2c1CCC2`, the inhibition is 91.2% (active).

Take `Cc1cc(F)ccc1NC(=O)C(C)n1c2ccccc2c2nc(=O)cc(C)n21` (centres undefined): the inhibition is -2.79% (inactive).

Turning to `O=S(=O)(c1ccccc1)N1CN(Cc2ccc(F)cc2)c2nc3ccccc3nc21`, the inhibition was 3.85% (inactive).

Consider `O=C(NC1(C(F)(F)F)NC(=O)N(C2CCCCC2)C1=O)c1ccco1` (centres undefined), for which the inhibition was 9.81% (inactive).

Regarding `Cc1ccc2cc(/C=N/Nc3ccc(C(=O)O)cc3)c(Cl)nc2c1`, the inhibition was -19% (inactive).

Regarding `COC(=O)c1scc(S(=O)(=O)C(C)(C)C)c1-n1cccc1`, the inhibition was 6.86% (inactive).

Take `Fc1ccccc1C(c1nnnn1Cc1ccc2c(c1)OCO2)N1CCN(Cc2ccccc2)CC1` (centres undefined): the inhibition was 97.9% (active).

Turning to `COc1ccc(CC(=O)Nc2ccc(C(=O)NC(C)(C)C)cc2)cc1`, the inhibition was 19.1% (inactive).

On to `Oc1ccc(N=Cc2c(O)ccc3ccccc23)cc1`, for which the inhibition is 40.5% (inactive).

On to `CCNc1nc(SCCOc2ccccc2)nc(N(C)C)n1`, for which the inhibition was 90.8% (active).

Consider `COC(=O)c1cc(N2CCNCC2)nc2ccccc12`, for which the inhibition is 19.8% (inactive).

In the case of `N#C/C(=C/c1ccc(-c2ccccc2[N+](=O)[O-])o1)C(=O)NCCN1CCCCC1`, the inhibition was 22.9% (inactive).

`Cc1[nH]n(-c2ccccc2)c(=O)c1N=Nc1ccccc1C(=O)N1CCCCC1`: the inhibition was 59.1% (inactive).

Regarding `Brc1ccc2c(c1)[C@H]1OCC[C@H]1[C@@H](c1cccs1)N2`, the inhibition is 39.4% (inactive).

With `CN1CCN(c2ccc(CNS(=O)(=O)c3cccc(F)c3)cc2)CC1`, the inhibition was 9.01% (inactive).

In the case of `O=C(Nc1nnc(CCN2CCCCC2)s1)c1cccc(Cl)c1`, the inhibition was 6.02% (inactive).

Consider `O=c1[nH][nH]c(=O)c2cc(N3CCCC3)ccc12`, for which the inhibition is 2.26% (inactive).

In the case of `CC1CCc2sc(C(=O)N/N=C/C3CCCCC3)cc2C1` (centres undefined), the inhibition is 71.4% (active).

For the compound `Cc1ccc(C(=O)NNC2=Nc3cc([N+](=O)[O-])ccc3OC2)cc1`, the inhibition is -15.9% (inactive).

Regarding `NC(=O)[C@H]1CC2(CC(c3cccc(NC(=O)[C@H]4CCC(=O)N4)c3)=NO2)CN1C(=O)c1ccccc1C(=O)c1ccccc1` (some centres undefined), the inhibition is -11.9% (inactive).

As to `CC/C=C/C(=O)N1CC2(CC(c3cccc(NC(=O)CC)c3)=NO2)C[C@H]1C(N)=O` (some centres undefined), the inhibition was -5.15% (inactive).

As to `CC(Nc1nc(N2CCOCC2)nc2ccccc12)c1ccccc1` (centres undefined), the inhibition is 16.9% (inactive).

Take `O=C(c1ccc(F)cc1)n1c(=S)nc2ccccn21`: the inhibition was 20.7% (inactive).

Consider `CC(NC(=O)C(C)(C)C)C(c1cccs1)N1CCN(Cc2ccccc2)CC1` (centres undefined), for which the inhibition was -20.7% (inactive).

As for `CNC(=O)c1nnc(Cc2ccc(Cl)cc2)o1`, the inhibition is 84.2% (active).

Consider `CC(C)(O)C#Cc1ccc(C(=O)N2CCC(C(N)=O)(N3CCCCC3)CC2)cc1`, for which the inhibition was 20.2% (inactive).

On to `COc1ccccc1NC(=O)c1cc(Cl)nc2ccccc12`, for which the inhibition was 11.8% (inactive).

For `COc1ccc(CN(Cc2ccc(OC)cc2)C(=O)c2cccs2)cc1`, the inhibition was -9.17% (inactive).

For the compound `Cc1nnc(SCc2cc(=O)[nH]c(N3CCN(Cc4ccccc4)CC3)n2)s1`, the inhibition is 39.7% (inactive).

For the compound `Cc1nc2cccnc2nc1C`, the inhibition was -3.08% (inactive).

Regarding `COCCn1c(CN(Cc2ccccc2)Cc2ccccc2)nc2c1c(=O)n(C)c(=O)n2C`, the inhibition is 63.3% (inactive).

Consider `Cc1csc(/N=C/N(C)C)c1C#N`, for which the inhibition was 11.2% (inactive).

As to `Cc1ccc2[nH]c(=O)c(CC=C(Cl)Cl)c(C)c2c1`, the inhibition was 52.8% (inactive).

Take `CCOC(=O)NNc1cc(C(F)(F)F)ccn1`: the inhibition was -10.6% (inactive).

For `CCOC(=O)c1c(C)[nH]c(=S)c(C#N)c1-c1ccccc1`, the inhibition is -25.2% (inactive).

On to `Cc1[nH]n(-c2ccc(Cl)cc2)c(=O)c1/C=N/n1c(C)nc2ccccc2c1=O`, for which the inhibition was 26.2% (inactive).

As to `Cc1cc(CO)nn1-c1ccc([N+](=O)[O-])cc1`, the inhibition is 7.27% (inactive).

For the compound `Cc1onc(NC(=O)c2ccc([N+](=O)[O-])o2)c1Br`, the inhibition is -20.6% (inactive).

As for `Cc1cc(C)c2cc(CN(Cc3cccs3)Cc3nnnn3CC3CCCO3)c(=O)[nH]c2c1` (centres undefined), the inhibition is 76% (active).

On to `COc1ccccc1OCC(=O)O/N=C(\N)c1ccccn1`, for which the inhibition is -9.1% (inactive).

Take `Cc1ccc(S(=O)(=O)NNC(=S)NC(C)(C)C)cc1`: the inhibition is -12.5% (inactive).

Consider `CC(C)Cc1nc(Nc2ccc(S(=O)(=O)N3CCCC3)cc2)c2nnn(Cc3ccccc3)c2n1`, for which the inhibition is 27.2% (inactive).

`Cn1c(SCC(=O)Nc2ccc(Cl)cc2)nc(O)cc1=O`: the inhibition was -3.96% (inactive).
